# Counter-ions that a name gives are not always drawn. The campaign covered roughly 5,800 compounds. About 620 (11%) showed activity. Only a selection was taken, and actives are over-represented in it overall. A number with no mark means an inactive call.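 The calls were made as follows: active = score above a cut-off or among the top three wells of a plate; in these data no inactive exceeds 0.85.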
# Tested on: primary human hepatic stellate cells (donor 1)
# Assay: scaled lipid accumulation score (0 = DMSO-like, 1 = nortriptyline-like); higher = stronger HSC inactivation (lipid re-accumulation), active = hit call of the paper
# Details: 48 h
# [1] = library stock concentration: 10 mM
# [2] = library stock concentration: 80 uM
# [3] = library stock concentration: 400 uM
# [4] = library stock concentration: 2 mM
# [5] = library stock concentration: 1 mM
# [6] = library stock concentration: 3.33 mM
smiles,measurement,setting,value
CCCCCCCCCCCCCCCC(=O)C1=C(O)[C@@H](CO)OC1=O,scaled lipid accumulation score,library stock concentration: 13.6 mM,≤ -0.012
CC1(C)[C@H]2CC[C@]1(CS(=O)(=O)O)C(=O)C2=Cc1ccc(C=C2C(=O)[C@@]3(CS(=O)(=O)O)CC[C@@H]2C3(C)C)cc1,scaled lipid accumulation score,[1],≤ 0
O=C1NC(=O)/C(=C\c2cccc(C(F)(F)F)c2)S1 [PIM12 kinase inhibitor V],scaled lipid accumulation score,[2],≤ -0.001
same,scaled lipid accumulation score,[3],≤ -0.001
same,scaled lipid accumulation score,[4],≤ -0.001
same,scaled lipid accumulation score,[1],0.011
"CCCCCC(=O)CC[C@@H]1[C@@H](CCCCCCC(=O)O)[C@@H](O)C[C@H]1O [13,14-dihydro-15-keto Prostaglandin F1.alpha.]",scaled lipid accumulation score,[5],≤ 0
O=[N+]([O-])c1cc(Cl)ccc1S(=O)(=O)N1CCN(Cc2ccccc2)CC1,scaled lipid accumulation score,[1],0.048
CN(C)c1cnccn1,scaled lipid accumulation score,[1],≤ 0
CCCCC[C@](C)(O)/C=C/[C@H]1[C@H](O)CC(=O)[C@@H]1C/C=C\CCCC(=O)O [15(S)-15-methyl Prostaglandin E2],scaled lipid accumulation score,[5],≤ 0
CCc1cc2c(cc1N1CCC(N3CCOCC3)CC1)C(C)(C)c1[nH]c3cc(C#N)ccc3c1C2=O [listing 1 of 2 here],scaled lipid accumulation score,[1],1.17 (active)
CCc1cc2c(cc1N1CCC(N3CCOCC3)CC1)C(C)(C)c1[nH]c3cc(C#N)ccc3c1C2=O [listing 2 of 2 here],scaled lipid accumulation score,[2],≤ -0.016
same,scaled lipid accumulation score,[3],≤ -0.016
same,scaled lipid accumulation score,[4],0.126
N#Cc1ccc2[nH]c(O)c(-c3ccc(CN4CCOCC4)cn3)c2c1,scaled lipid accumulation score,[6],0.477
same,scaled lipid accumulation score,[1],0.769
CC#CCOC(=O)C1=CCCN(C)C1 [Arecaidine but-2-ynyl ester tosylate],scaled lipid accumulation score,[1],≤ 0
CCOC(=O)[C@H](CCc1ccccc1)N[C@@H](C)C(=O)N1Cc2cc(OC)c(OC)cc2C[C@H]1C(=O)O [Moexipril hydrochloride],scaled lipid accumulation score,[1],0.011
CCOC(=O)[C@H](CCc1ccccc1)N[C@@H](C)C(=O)N1Cc2cc(OC)c(OC)cc2C[C@H]1C(=O)O [Moexipril HCl],scaled lipid accumulation score,[6],≤ 0
same,scaled lipid accumulation score,[1],≤ 0
CO[C@H]1C[C@H](O[C@H]2[C@H](C)[C@@H](O[C@@H]3O[C@H](C)C[C@H](N(C)C)[C@H]3O)[C@@H](C)C[C@@]3(CO3)C(=O)[C@H](C)[C@@H](O)[C@@H](C)[C@@H](C)OC(=O)[C@@H]2C)O[C@@H](C)[C@@H]1O [Oleandomycin phosphate],scaled lipid accumulation score,,≤ 0
same,scaled lipid accumulation score,[1],≤ 0
CCCCCCCCCCCCCCCCOC[C@H](COP(=O)([O-])OCC[N+](C)(C)C)SC(=O)CCCCCC [Heptanoyl thio-PC],scaled lipid accumulation score,[5],0.071
